Experimental data as given in PubChem BioAssay (NCI).
The panel holds about 79,000 compounds, 15% with a hit somewhere; the sample as a whole holds those more often. No stated cut-off is given here; in the data, active means growth inhibition above about 70%; inactive means the rest.

Tests used:
[1] = NCI Yeast Anticancer Drug Screen. Data for the rad50 strain (AID 155);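 further: 0% = growth of vehicle-only cultures of the same strain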; conditions: S. cerevisiae rad50 strain growth inhibition; at 50.0 µM; hits give high values
Method in brief: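 Vehicle-treated cultures provide the reference for the growth inhibition reported for compound-exposed, repair-deficient yeast.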

[2] = NCI Yeast Anticancer Drug Screen. Data for the mec2-1 strain (AID 157); conditions: S. cerevisiae mec2-1 strain, at 50.0 µM, hits give high values
Method in brief: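 Growth inhibition is read against vehicle-treated controls after compound exposure of the mec2-1 yeast strain, which is defective in DNA damage repair or cell cycle control.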

[3] = NCI Yeast Anticancer Drug Screen. Data for the sgs1 mgt1 strain (AID 161);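 further: 0% = growth of cultures given vehicle only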; conditions: S. cerevisiae sgs1 mgt1 strain, at 50.0 µM, hits give high values
Method in brief: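 Percent growth inhibition was derived by comparing compound-exposed mutant yeast with vehicle-exposed cultures. The strain carries alterations in DNA damage repair.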

[4] = NCI Yeast Anticancer Drug Screen. Data for the cln2 rad14 strain (AID 165);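 further: 0% = growth equal to vehicle treated cultures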; conditions: S. cerevisiae cln2 rad14 strain, at 50.0 µM, hits give high values
Method in brief: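 Growth inhibition, relative to vehicle-treated controls, is the read-out. The test organism is a yeast strain with defined genetic alterations, cln2 rad14.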

[5] = NCI Yeast Anticancer Drug Screen. Data for the bub3 strain (AID 167); conditions: S. cerevisiae bub3 mutant strain, at 50.0 µM, hits give high values
Method in brief: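 Mutant yeast screening strain plus compound; vehicle-treated cultures serve as the 0% inhibition reference.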

[6] = NCI Yeast Anticancer Drug Screen. Data for the mlh1 rad18 strain (AID 175); conditions: S. cerevisiae mlh1 rad18 strain growth inhibition; at 50.0 µM; hits give high values
Method in brief: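 Cells of a genetically altered yeast strain, deficient in DNA damage repair, were treated with compound. Their growth was then compared with that of vehicle-treated cultures to give inhibition.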

Measured: growth inhibition

Cc1cc2c(c(S(=O)(=O)c3ccc(Cl)cc3[N+](=O)[O-])c1)NCCC2
inactive: [1] 6.4% | [2] 11% | [3] 8.25% | [4] 15.3% | [5] 15.7% | [6] -0.7%

C=C1N(C)c2ccccc2C1(C)C
inactive: [1] 22.7% | [2] 10.2% | [3] -12.2% | [4] 29.4% | [5] 6.2% | [6] 17.3%

CN(C)CSCCO
inactive: [1] -2.8% | [2] -1.5% | [3] -5.7% | [4] -14.8% | [5] -5.1% | [6] 0.45%

ClCCOCOc1ccc2ccccc2c1
inactive: [1] 29.6% | [2] 23.9% | [3] 43.6% | [4] 16.7% | [5] 26.6% | [6] 26.9%

CCc1c(Cl)c(Cl)c(Cl)c(Cl)c1Cl
inactive: [1] 2.95% | [2] 2.35% | [3] 4.15% | [4] -42.5% | [5] -2.9% | [6] 13.8%

C=CCNC(=O)CN(CC(=O)OC)C1CCCCC1N(CC(=O)OC)CC(=O)OC (centres undefined)
inactive: [1] -8.3% | [2] -6.6% | [3] -1.8% | [4] 6.75% | [5] 2% | [6] 1.75%

CCOC#CCCOCc1ccccc1
inactive: [1] -28.9% | [2] -46.2% | [3] -5.25% | [4] -1.65% | [5] -11% | [6] -16.6%

Cc1ccccc1C1(O)c2cccc3cccc(c23)C1(O)c1ccccc1C (centres undefined)
inactive: [1] 2.95% | [2] 8.45% | [3] -7.45% | [4] -10.9% | [5] 10.9% | [6] -22.4%

O=C1Cn2c(cc(=O)c3ccccc32)O1
inactive: [1] 37.5% | [2] 13.6% | [3] 5.9% | [4] -9.35% | [5] 9.8% | [6] 14.8%

NC(=O)NN1CC(=O)N(c2ccccc2)CC1=O
inactive: [1] 7.75% | [2] 8.2% | [3] 6.8% | [4] -18.1% | [5] 14.2% | [6] 28.6%

O=c1c(-c2ccccc2)c2oc(c1-c1ccccc1)CSCc1cccc(c1)CSC2
inactive: [1] 15% | [2] -0.1% | [3] -3.55% | [4] -28.9% | [5] -20.6% | [6] 7.8%

O=c1n(-c2ccccc2)c(=O)n2c(-c3ccccc3)c(-c3ccccc3)n12
inactive: [1] 38.5% | [2] -23.7% | [3] -36.5% | [4] -12.6% | [5] -23.6% | [6] -30.8%

NNc1cc(=O)[nH]c(N)n1
inactive: [1] -17.6% | [2] -18.6% | [3] -31.2% | [4] -19.1% | [5] -6.95% | [6] -29.9%

O=C1NC(=O)C(=CN2C(=O)/C(=C/c3ccc([N+](=O)[O-])cc3)SC2=S)C(=O)N1
inactive: [1] -0.4% | [2] 33.2% | [3] 40.6% | [4] 20.4% | [5] 20.6% | [6] 21.9%

Cc1cc2nc(NN)[nH]c2cc1C
inactive: [1] 5.15% | [2] 7.15% | [3] -17.5% | [4] -10% | [5] -26.4% | [6] 22.1%

c1ccc2c(c1)CCC2
inactive: [1] 12.1% | [2] -10.2% | [3] -23.1% | [4] 1.55% | [5] -18.1% | [6] -6.6%

CNC(=O)N(C)C(C)=O
inactive: [1] -6.15% | [2] -1.25% | [3] 0% | [4] -3.25% | [5] -5.15% | [6] 4.9%

CC1(C2(C)Nc3ccccc3O2)Nc2ccccc2O1 (centres undefined)
inactive: [1] 10.2% | [2] 8.35% | [3] 9.95% | [4] -36.8% | [5] 3.65% | [6] 9.05%

Nc1c(F)c(F)cc(F)c1[N+](=O)[O-]
inactive: [1] 2.6% | [2] -2.7% | [3] 2.55% | [4] 7.6% | [5] 9.6% | [6] 4.35%

CSC(=NCCCCN=C(NS(=O)(=O)c1ccc(Cl)cc1)SC)NS(=O)(=O)c1ccc(Cl)cc1
inactive: [1] -18.1% | [2] -27% | [3] -16.9% | [4] 13.9% | [5] -8.8% | [6] -11.2%

S=C(Nc1ccccc1)N1N=C2c3ccccc3CC[C@H]2[C@@H]1c1ccccc1
inactive: [1] -24.3% | [2] -37.9% | [3] -37.5% | [4] -1% | [5] -28.2% | [6] -58.5%

COC(=O)C(Cc1nc2ccccc2[nH]c1=O)C(NO)C(=O)Nc1c(Cl)cc([N+](=O)[O-])cc1Cl (centres undefined)
inactive: [1] -3.85% | [2] -7.4% | [3] 36.6% | [4] 10.2% | [5] 22.2% | [6] -1.75%

CSC1(C)C(=O)Nc2cccc([N+](=O)[O-])c21 (centres undefined)
inactive: [1] -9.85% | [2] -20.1% | [3] 1% | [4] -7.5% | [5] 11.8% | [6] 2.45%

N#Cc1cc([N+](=O)[O-])ccc1NC(=O)/C(=N\NC(=O)c1ccncc1)C(c1cnc2ccc([N+](=O)[O-])cc2n1)[N+](=O)[O-] (centres undefined)
inactive: [1] 8.6% | [2] 11.4% | [3] -11.1% | [4] -16.1% | [5] 25.4% | [6] 2.75%

C[n+]1ccccc1/C=C/c1ccc2c(c1)OCO2
inactive: [1] 18.3% | [2] 5.9% | [3] 22.5% | [4] -0.45% | [5] 29.9% | [6] 6.6%

COCc1ccc(C(C)(C)CC(C)(C)C)cc1
inactive: [1] 32.6% | [2] 8.4% | [3] -0.1% | [4] 13.6% | [5] -0.45% | [6] -1.3%

Cc1cccnc1Br
inactive: [1] -25.2% | [2] -9.85% | [3] -5.05% | [4] -29.6% | [5] -5.65% | [6] -26.1%

Cc1cccc(NC(=O)CSc2nnc(-c3ccc(N=Cc4ccc(Cl)cc4)cc3)o2)c1
inactive: [1] 6.3% | [2] -24.1% | [3] 9.25% | [4] -42.5% | [5] 6.8% | [6] 14.7%

COc1cc(C2C3=C(COC3=O)Oc3cc4c(cc32)OCO4)cc(OC)c1OC (centres undefined)
inactive: [1] -3.15% | [2] 24.1% | [3] -8.35% | [4] 14.2% | [5] -12.2% | [6] 3.5%

O=S1(=O)OCCC1C(O)(c1ccccc1)c1ccccc1 (centres undefined)
inactive: [1] 1.7% | [2] -3.65% | [3] 6.8% | [4] -49.3% | [5] 11.2% | [6] 16.9%

COc1cc2c(cc1OC)C(C(=O)O)C(c1ccccc1)N(C)C2=O (centres undefined)
inactive: [1] -36.8% | [2] -11.8% | [3] -6.5% | [4] 19.4% | [5] -13.2% | [6] 3.25%

C1=C2/CC[C@H](Sc3ccccc3)[C@H]2C2(CCCCC/1)OCCO2
inactive: [1] 13.8% | [2] -19% | [3] -6.45% | [4] -1.05% | [5] 13.2% | [6] -4.05%

CCOC(=O)C1=NNCC1c1cccc(Cl)c1 (centres undefined)
inactive: [1] 12.5% | [2] -7.5% | [3] -3.7% | [4] -37.9% | [5] -13.2% | [6] -6.5%

O=c1c(Cl)c(Cl)cnn1-c1ccc([N+](=O)[O-])cc1[N+](=O)[O-]
inactive: [1] 5.7% | [2] 6.7% | [3] 3.05% | [4] -4.25% | [5] -0.65% | [6] 5.75%

COC(=O)C(=O)C(C#N)c1c(Cl)cccc1Cl (centres undefined)
inactive: [1] -5.6% | [2] 39.1% | [3] 0.05% | [4] 8.9% | [5] 1.65% | [6] 34.1%

O=C(Nc1ccccc1)OC1C(OC(=O)c2ccccc2)OC(COC(=O)c2ccccc2)C1OC(=O)c1ccccc1 (centres undefined)
inactive: [1] -0.5% | [2] 0.75% | [3] 0.25% | [4] -0.85% | [5] -9.1% | [6] -10.5%

COC(=O)/C=C/C(=O)N1CC(C)N(C(=O)/C=C/C(=O)OC)CC1C (centres undefined)
inactive: [1] -8.45% | [2] -3.55% | [3] -9.2% | [4] 37.4% | [5] 1.45% | [6] -14.4%

COc1cc(C2C(Cl)C(=O)N2NC(=O)c2ccc(NC(C)=O)cc2)cc(Br)c1O (centres undefined)
inactive: [1] -0.25% | [2] -14.8% | [3] -9.6% | [4] -24.9% | [5] -7.9% | [6] -30.9%

COCC1C(COC)C2CCC1C2(Cc1ccccc1)Cc1ccccc1 (centres undefined)
inactive: [1] 1.4% | [2] 12.4% | [3] 18.1% | [4] -45.4% | [5] 0% | [6] -7.2%
